Most compounds without a hit are left out; they make up all but 3.5% or so of the library.
TEAD-YAP block: TEAD-YAP interaction inhibition; HEK-TIYL cells, TEAD-Gal4/YAP UAS-luciferase luminescence; inhibition, % at 9.12 µM; 640,000 compounds, 1.4% hits; AID 1259422; in the data active = inhibition above about 32%
FBW7 activator: human FBW7 E3 ligase activation, primary screen; Q969H0; AlphaScreen FBW7–phospho-cyclin E peptide binding, activator screen; normalized activity (activation), % at 26.1 µM; 650,000 compounds, 0.13% hits; AID 1259310; in the data active = normalized activity above about 1.9%;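 also: purified mutant Fbw7 with reduced substrate affinity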
MITF primary: blocks human microphthalmia-associated transcription factor; O75030; AlphaScreen MITF homodimerization, bead proximity signal; inhibition, % at 2.6 µM; 650,000 compounds, 0.91% hits; in the data active = inhibition above about 50%
GPR151 activ: activates the human receptor GPR151 | 650,000 compounds, 1% hits | AID 1508602 | PathHunter beta-arrestin GPR151 cells, luminescence | Q8TDV0 | activation, % at 11.2 µM; in the data active = activation above about 4.9%
GPR151 conf act: confirmation of human GPR151 activators; shares compounds with GPR151 activ; GPR151 PathHunter beta-arrestin cells, luminescence, 90 min; % of EA-reagent control over plate median; activation, % at 11.2 µM; 6,700 tested, under 10 active;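 active = mean percent activation across replicates above the confirmation screen cutoff of 4.91%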
GPR119 ag: GPR119 activation, counter-screen for GPR151 activators | shares compounds with GPR151 activ | GPR119 PathHunter beta-arrestin cells, luminescence, 90 min; 0 = compound-well median, 100 = enzyme-acceptor control | activation, % at 11.2 µM | 6,700 compounds, 0.3% hits | AID 1508611;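 active = mean percent activation in the counterscreen above 29.09%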;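 also: counterscreen on off-target GPR119 to flag nonselective hits from the GPR151 activator screen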
Each line names hits and unclear results; the compound was inactive in the other large screens (follow-up assays come after a bar, where shown); ! = not confirmed by another sample.

NC(COP(=O)(O)O)C(=O)O (centres undefined)	GPR151 activ 5.5 | GPR151 conf act inactive | GPR119 ag inactive
CC(=O)OC[C@H]1O[C@H](C#Cc2ccc(C(C)(C)C)cc2)C=C[C@@H]1OC(C)=O	none (no result: TEAD-YAP block)
CCn1c(=O)cc(OCC(=O)N(C)c2cc(C)ccc2OC)c2ccccc21	none
OC(COc1cccc2ccccc12)CN1CCNCC1 (centres undefined)	GPR151 activ 12 | GPR151 conf act inactive | GPR119 ag inactive
O=C(NC1=NCCS1)c1sc2cc(F)ccc2c1Cl	GPR151 activ 7.4 (no result: TEAD-YAP block, FBW7 activator, MITF primary) | GPR151 conf act inactive | GPR119 ag inactive
Oc1cccc(C(c2ccc3cccnc3c2O)N2CCCC2)c1 (centres undefined)	none
CC1=NN(C(N)=S)C(=O)C1N=Nc1ccccc1C (centres undefined)	none
O=C(CCCn1c(SCC(=O)NCCC2=CCCCC2)nc2ccccc2c1=O)NCc1ccccc1	none
Cc1c(C(=O)Nc2cccc(Cl)c2)c2ccccn2c1CCC#N	none
COc1cc2c(cc1OC)CN(C(=O)CSc1ncnc3sc(C)c(C)c13)CC2	none
CCCCn1c(CNC(=O)c2ccc(Cl)cc2Cl)nnc1SCC(=O)Nc1sc2c(c1C(=O)OCC)CCC2	none
O=C(CSc1nc2ncccc2[nH]1)Nc1ccc(F)c(Cl)c1	GPR151 activ 7.2 | GPR151 conf act inactive | GPR119 ag inactive
COC(=O)c1c(NC(=O)C(F)(F)F)sc(Cc2ccccc2)c1C	none
O=C(CN1C(=O)COc2cc(S(=O)(=O)N3CCCC3)ccc21)NC1CCCCCCC1	GPR151 activ 7.1 | GPR151 conf act inactive | GPR119 ag inactive
Cc1ccc(C(=O)NCc2cccnc2)c(NCc2cccnc2)n1	none
CCCn1cc(CN2CCCC(N3CCOCC3)C2)c(C)n1 (centres undefined)	none
Cc1nc2ccccc2n1CCNS(=O)(=O)c1ccc(F)cc1	GPR151 activ 6.4 | GPR151 conf act inactive | GPR119 ag inactive
CC(=O)Nc1ccccc1NC(=O)CN(C)S(=O)(=O)c1ccc(C)cc1	none
N#Cc1c(N)nc2c(c1-c1ccsc1)CCCC2	GPR151 activ 5.0 | GPR151 conf act inactive | GPR119 ag inactive
CCCCCOc1ccc(NC(=O)c2ccccc2I)cc1	none
C[C@@H](NCCc1ccc(O)cc1)[C@@H](O)c1ccc(O)cc1	GPR151 activ 6.4! | GPR151 conf act inactive | GPR119 ag inactive
CCOC(=O)c1ccccc1NC(=O)CN(c1ccccc1F)S(C)(=O)=O	GPR151 activ 5.0 | GPR151 conf act inactive | GPR119 ag inactive
Cc1ccccc1-c1nnc2n1N=C(c1ccc(Cl)cc1)CS2	GPR151 activ 6.6 | GPR151 conf act inactive | GPR119 ag inactive
Cn1c(CN2CCN(C3CCCC3)C(CCO)C2)nc2ccccc21 (centres undefined)	none
COc1ccccc1NC(=O)c1c(NC(=O)CCC(=O)O)sc2c1CCC(C(C)(C)C)C2 (centres undefined)	none
CC(C)N1CCC(=NNC(=O)c2ccc(C(C)(C)C)cc2)CC1	GPR151 activ 6.7 | GPR151 conf act inactive | GPR119 ag inactive
CCN(CC)c1ccc(C(=S)N2CCN(CCO)CC2)cc1	none
Cc1ccc(NC(=O)c2ccc(S(=O)(=O)N3CCCC3)cc2)c(C)c1	none
Cn1cccc1C(=O)NC(=O)CSc1cccc[n+]1[O-]	GPR151 activ 4.9 | GPR151 conf act inactive | GPR119 ag inactive
CCOC(=O)N1CCN(c2c(NC3CCC(C)CC3)c(=O)c2=O)CC1 (centres undefined)	GPR151 activ 5.0 | GPR151 conf act inactive | GPR119 ag inactive
COc1cccc2cc(-c3csc(NC(=O)CCC(=O)N4CCC(C(N)=O)CC4)n3)c(=O)oc12	GPR151 activ 5.2 | GPR151 conf act inactive | GPR119 ag inactive
CC(=O)Nc1ccc2nc(NC(=O)c3ccccc3C)sc2c1	none
Cn1cc(-c2ccc(-c3ccnc(Nc4ccc(-n5cnc(N6CCOCC6)n5)cc4)n3)cc2)cn1	none
COc1ccc(CNC(=O)N2CCC(c3nnc(C4CC4)o3)CC2)cc1	none
O=C(Nc1cc(Cl)c(Cl)cc1Cl)c1cnc2n(c1=O)CCS2	GPR151 activ 7.7 | GPR151 conf act inactive | GPR119 ag inactive
O=C1NC(=S)NC(=O)C1=Cc1cccc(OCc2ccc(C(=O)O)cc2)c1	none
COc1cccc(OC)c1OCCN1CCNCC1	none
CC(C)(c1ccc(O)c(CO)c1)c1ccc(O)c(CO)c1	none
Brc1cccc(Nc2nc(-c3ccccn3)cs2)c1	GPR151 activ 22 | GPR151 conf act inactive | GPR119 ag inactive
COc1ccc(C2CC(=O)C=C(Nc3cc(C)ccc3O)C2)cc1 (centres undefined)	none
CCc1ccccc1NC(=O)c1sc2nc3c(cc2c1N)C(=O)CC(C)(C)C3	none
Cc1ccc(S(=O)(=O)NCC(=O)NN=C2CCC(C)CC2)cc1 (centres undefined)	GPR151 activ 6.5 | GPR151 conf act inactive | GPR119 ag inactive
COc1cccc(C2CC(=O)N3CN(c4ccccc4)CSC3=C2C#N)c1 (centres undefined)	none
COc1ccc(CN2CCN(Cc3ccc(OC)c(OC)c3)CC2)cc1OC	none
O=C1N(C2CCCC2)C[C@@H]2C[C@@H](c3cccn3-c3nccs3)N3CCC[C@@]123	GPR151 activ 6.4 | GPR151 conf act inactive | GPR119 ag inactive
Cc1ccc(N2C(=O)CC(NC34CC5CC(CC(C5)C3)C4)C2=O)cc1 (centres undefined)	none
Cc1ccc(CN2CCN(S(=O)(=O)c3ccc(C)cc3)CC2)cc1	none
Cc1ccc(N2CC(NC(=O)Nc3ncccc3C)CC2=O)cc1 (centres undefined)	GPR151 activ 5.9 | GPR151 conf act inactive | GPR119 ag inactive
OCCNc1nc(Nc2ccncn2)nc2c1ncn2-c1ccccc1	none
O=C(CCCOc1ccccc1)Nc1ccccc1C(=O)N1CCOCC1	GPR151 activ 9.4 | GPR151 conf act inactive | GPR119 ag inactive
O=C(COC(=O)c1ccc(F)c(S(=O)(=O)N2CCOCC2)c1)c1ccc(Cl)cc1	none
COCCOC(=O)C1=C(N)Oc2c(oc(CO)cc2=O)C1c1c(F)cccc1Cl (centres undefined)	GPR151 activ 5.7 | GPR151 conf act inactive | GPR119 ag inactive
O=C(COc1ccccc1C(=O)Nc1ccccc1)Nc1ccc2c(c1)OCO2	GPR151 activ 7.9 | GPR151 conf act inactive | GPR119 ag inactive
Cn1c(=O)c(=O)n(C)c2cc(S(=O)(=O)CCC(=O)NCc3ccccc3)ccc21	GPR151 activ 6.1 | GPR151 conf act inactive | GPR119 ag inactive

Screening results from PubChem.
